Screening results: PubChem, Sanford-Burnham Center for Chemical Genomics
Most compounds without a hit are left out; they make up all but 31% or so of the library.
CYP2C19 inh – human CYP2C19 inhibition | CYP2C19 Supersomes, luciferin-H EGE luminescence, 30 min | inhibition, % at 5 µM | actives 21% (n = 96,000) | AID 778;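 active = CYP2C19 inhibition above a set limit at 5 µM in the primary screen, cut at about 50% in these data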;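 note: plate controls were negative control wells for no effect and 2.5 mM tranylcypromine positive control for full effect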
Target sequence (P33261 whole entry, looked up): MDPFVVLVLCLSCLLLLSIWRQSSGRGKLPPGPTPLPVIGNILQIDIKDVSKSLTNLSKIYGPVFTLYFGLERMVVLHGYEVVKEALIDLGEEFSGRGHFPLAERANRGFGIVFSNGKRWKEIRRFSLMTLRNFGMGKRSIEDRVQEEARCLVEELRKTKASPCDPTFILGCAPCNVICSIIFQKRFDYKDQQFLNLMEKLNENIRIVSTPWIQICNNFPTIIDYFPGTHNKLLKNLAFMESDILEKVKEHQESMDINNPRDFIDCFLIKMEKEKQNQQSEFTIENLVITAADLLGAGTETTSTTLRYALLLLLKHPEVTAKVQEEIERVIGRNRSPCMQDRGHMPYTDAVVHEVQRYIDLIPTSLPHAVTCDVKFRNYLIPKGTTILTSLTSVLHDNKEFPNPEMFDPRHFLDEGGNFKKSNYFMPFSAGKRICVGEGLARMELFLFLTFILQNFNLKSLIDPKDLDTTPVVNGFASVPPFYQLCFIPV
CYP2C9 act – activators of human CYP2C9. activation factor at 5 µM. AID 1024. P11712. recombinant CYP2C9, luciferin-H conversion, luminescence; stronger effect = higher value; factor 1 = untreated enzyme, 0 = blocked. actives 1.4% (n = 96,000);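 active = activation factor of 2 or more for CYP2C9 at a 5 µM dose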;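 note: 0 = sulfaphenazole-blocked wells and 1 = vehicle-only wells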
CYP2C19 act – activators of human cytochrome P450 2C19; P33261; recombinant CYP2C19, luciferin-H EGE luminescence; stronger effect = higher value; 0 = fully inhibited enzyme, 1 = untreated enzyme; activation factor at 5 µM; 96,000 tested, under 10 active;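 active = activation factor of at least 2 at 5 µM in the primary screen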;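 note: 0 = wells with 2.5 mM tranylcypromine and 1 = vehicle-only wells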
CYP2C9 inhib – inhibitors of human CYP2C9 | inhibition, % at 5 µM | CYP2C9 Supersomes, luciferin-H conversion, luminescence | actives 20% (n = 96,000);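 active = blocking of liver enzyme CYP2C9 beyond about 50% at 5 µM, limit read from the data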
* = called active by the depositor.

SMILES	CYP2C19 inh	CYP2C9 act	CYP2C19 act	CYP2C9 inhib
N#Cc1nc(-c2ccco2)oc1N1CCN(c2ccccc2)CC1	40	0.8	0.6	19
CCOCCCNS(=O)(=O)c1ccc(-n2cnnn2)c(OC)c1	89*	1.3	0.1	-34
O=C1OCC(CO)(CO)N=C1NNc1ccccc1Cl	50*	0.7	0.5	28
Cc1cc(C)nc(NS(=O)(=O)c2ccc(NC(=O)c3cccs3)cc2)n1	16	0.6	0.8	44
CCn1c(=O)cc(SCC(=O)NCc2ccccn2)c2ccccc21	2	1.5	1	-45
O=C1c2ccccc2C(=O)N1CCCc1nc2ccccc2c(=O)n1CCCn1ccnc1	86*	0	0.1	99*
CC(=O)NS(=O)(=O)c1ccc(NC(=O)c2ccc(Br)o2)cc1	-2	1.1	1	-11
O=C(CSc1nc2ccccc2[nH]1)c1ccc(Cl)s1	98*	0.1	0	92*
COCCN(C(=O)c1cccc(OC)c1)c1nnc(-c2ccncc2)s1	100*	0.2	0	80*
COC(=O)CP(=O)(c1ccccc1)c1ccccc1	-25	1.2	1.2	-21
CCOc1cccc2cc(-c3nnc(NCc4ccco4)s3)c(=O)oc12	10	2.9*	0.9	-190
COC(=O)c1cccc(OCC(O)Cn2ccnc2)c1 (stereo not given)	100*	0.1	0	88*
O=C(Nc1nc2ccc(S(=O)(=O)N3CCCCC3)cc2s1)C1CCCO1 (stereo not given)	7	0.2	0.9	77*
N#CC1=C2SCN(c3ccc(F)cc3)CN2C(=O)CC1c1cccc(F)c1 (stereo not given)	15	0.7	0.8	30
COc1ccccc1C(=O)N1CCN(S(=O)(=O)Cc2ccccc2)CC1	45	0.7	0.6	28
CSc1ncc(Cl)c(C(=O)Nc2nnc(SC/C=C/c3ccccc3)s2)n1	80*	0	0.2	99*
O=C(Nn1nnnc1Nc1ccccc1)C12CC3CC(CC(C3)C1)C2	71*	0.7	0.3	33
Cc1ccccc1NS(=O)(=O)c1ccc(C)c(C(N)=O)c1	90*	0.9	0.1	11
Cc1cccc(NC(=O)C(NS(=O)(=O)c2ccc3c(c2)CCC(=O)N3)c2ccccc2)n1 (stereo not given)	8	0.6	0.9	39
Cc1cccc(C)c1OCC(=O)Nn1c(C)nc2ccccc2c1=O	6	0.4	0.9	64*
N#Cc1cc2c(nc1SCC(=O)Nc1nccs1)CCCCC2	6	0.5	0.9	54*
O=C(NCC1CCCO1)c1onc(CSc2ccc(Cl)cc2)c1C(=O)O (stereo not given)	19	0.5	0.8	51*
CCC(=O)Nc1ccc(S(=O)(=O)N2CCOCC2)cc1	7	0.9	0.9	11
CN(CC(=O)Nc1ccccc1C(=O)N1CCCC1)S(=O)(=O)c1ccc(Br)cc1	25	0.5	0.8	46
O=S(=O)(Nc1ccc(N2CCCCC2)cc1)c1cccs1	98*	0	0	100*
SMILES	CYP2C19 inh	CYP2C9 act	CYP2C19 act	CYP2C9 inhib
O=C(NCCCCNC(=O)c1ccc(Br)s1)c1ccc(Br)s1	12	0.5	0.9	46
O=C(CSc1nnnn1-c1ccccc1)Nc1nsc(-c2ccccc2)n1	19	1.6	0.8	-58
c1ccc(CN2CCC3(CC2)Nc2ccccc2CO3)cc1	91*	0.9	0.1	8
COc1ccc(-n2c(Cc3cccn3C)nnc2SCC(=O)Nc2ccc(F)cc2)cc1	28	0.5	0.7	49
O=S(=O)(c1ccc(Cl)cc1)N1CCn2c1nc1ccccc12	30	1	0.7	-4
O=C(Nc1ccn(Cc2c(F)c(F)cc(F)c2F)n1)c1ccc(COc2ccc(Cl)cc2Cl)o1	92*	0	0.1	99*
CCSc1ccc2nnc(-c3cccc(F)c3)n2n1	20	0.8	0.8	20
O=C(CCc1ccccc1)NCc1ccccn1	12	0.9	0.9	11
O=C(NC1CCCCC1)C(c1ccc(F)cc1)N(C(=O)c1cccs1)c1ccc2c(c1)OCO2 (stereo not given)	-5	0.9	1.1	14
COc1ccccc1CC(=O)Nc1ccc(-c2noc(COc3cccc(C)c3C)n2)cc1	25	0.4	0.8	63*
O=C(OCC(F)(F)C(F)F)c1ccccc1C(=O)Oc1ccc(F)cc1F	90*	0.2	0.1	76*
O=C(CCCn1c(=O)[nH]c2cc(Cl)ccc2c1=O)NCCCN1CCCC1=O	-12	0.9	1.1	12
O=C(Nc1ccccc1C(=O)N1CCOCC1)c1ccncc1	-10	1.1	1.1	-9
O=C(CCCSc1nc(-c2ccco2)cc(C(F)(F)F)n1)Nc1ccc2c(c1)OCO2	48	0.2	0.5	79*
CC(C)CC(=O)Nc1ccccc1N1CCN(C(=O)c2ccccc2)CC1	77*	0.2	0.2	76*
Cc1ccc(SCCNS(C)(=O)=O)cc1	19	0.8	0.8	21
COC(=O)COc1ccc(S(=O)(=O)NC2CCCCCC2)cc1	94*	0.1	0.1	88*
CNC(=S)NNC(=O)c1cccn(Cc2ccc(Cl)cc2Cl)c1=O	-9	1.1	1.1	-7
Clc1ccc(/C=N/c2c(-c3ccc(Cl)cc3)nc3n2CCS3)cc1	0	1	1	0
CCC(C)(C(=O)NC1CCCCC1)N(Cc1cccs1)C(=O)Cc1cccs1 (stereo not given)	23	0.7	0.8	32
CC1CN=C(N(Cc2ccccc2)C(=O)Nc2ccccc2)S1 (stereo not given)	18	0.5	0.8	47
COc1ccc(-n2nnnc2SCC(=O)Nc2cccc(NC(C)=O)c2)cc1OC	34	0.7	0.7	32
O=C(CSc1ncc(-c2ccc(F)cc2)n1Cc1ccco1)Nc1ccc2c(c1)OCO2	19	0.3	0.8	73*
CCN(CC)S(=O)(=O)c1cccc(NC(=O)C(=O)c2c(-c3ccccc3)cc3ccccn23)c1	57*	0.4	0.4	65*
COc1ccc(C2N=C(c3ccccc3)C(C)(C)N2O)cc1OC (stereo not given)	32	1	0.7	2
Cc1ccc(-c2nn(C)c(=O)c3ccccc23)cc1CNC(=O)c1ccco1	15	0.7	0.9	32
COc1ccc(C(=O)N2CCN(C(=O)c3ccco3)CC2)cc1OC	-14	1.2	1.1	-15
CSc1ccccc1-n1nnnc1SCc1ccccc1	87*	0.3	0.1	66*
CCOC(=O)Cn1c(=S)[nH]c2c(oc3ccc(Cl)cc32)c1=O	-2	0.2	1	76*
O=C1OC(c2ccc3c(c2)OCO3)N(C(=O)c2ccc(Cl)c(Cl)c2)c2ccccc21 (stereo not given)	84*	0.1	0.2	86*
